# This is a sample that favours compounds with a hit; in the whole collection about 1.4% have one here.
# MsrA act = bovine MsrA enzyme activators, primary screen, biochemical, absorbance, HTS. Methionine sulfoxide reductase A (Bos taurus). purified bovine MsrA, absorbance read-out. activation, % at 10.6 µM. hit rate 0.3% among 360,000. AID 602163, 2012; in the data active means activation above about 7.5%;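 further: 0% = vehicle and 100% = reference activator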
# MsrA inhibitor = bovine MsrA enzyme inhibitors, primary screen, biochemical, absorbance, HTS; purified bovine MsrA, absorbance read-out; inhibition, % at 15.5 µM; AID 651718, 2012; hit rate 0.75% among 360,000; in the data active means inhibition above about 4.5%;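 further: 0% = vehicle wells with enzyme and 100% = reference inhibitor wells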
# 14-3-3 Bad inh = inhibitors of 14-3-3 zeta/Bad binding, primary screen, biochemical, TR-FRET, bovine 14-3-3 zeta. AID 781, 2007. TR-FRET 14-3-3zeta/Dy647-pBad peptide displacement, 1 h. hit rate 0.71% among 220,000. inhibition, % at 21.7 µM;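 active means inhibition above about 70%, limit read from the data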;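 further: 0% = full 14-3-3 plus peptide FRET controls and 100% = background without 14-3-3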
# p-CIP stab down = p/CIP-EGFP fusion destabilizers, primary screen, fluorescence, F442A cells; decrease of EGFP signal, % at 10 µM; Q05BA5; AID 1984, 2009; hit rate 0.01% among 290,000; 16 h;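 active means EGFP signal decrease of at least 30% at 10 µM or well 3 SD below plate mean, unless failing retest; inactive means the rest, including hits failing retest or dose response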
# MsrA act confirm = bovine MsrA activators, retest, confirmation, biochemical, absorbance, HTS | shares compounds with MsrA act | purified bovine MsrA, absorbance read-out | activation, % at 10.6 µM | hit rate 12% among 1,000; in the data active means activation above about 4%;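 further: enzyme coupled to thioredoxin and thioredoxin reductase with NADPH; 0% = vehicle wells and 100% = reference activator wells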
# An asterisk follows results filed as active; · = no result shown.
SMILES,MsrA act,MsrA inhibitor,14-3-3 Bad inh,p-CIP stab down,MsrA act confirm
CC(OC(=O)Cn1cnc2c1c(=O)n(C)c(=O)n2C)C(=O)c1ccccc1 (stereo not drawn),-4,1,·,·,·
COc1ccc(Cc2c(-c3ccc(OC)c(OC)c3)nc3ccc(C)cn23)c(C)c1,13*,1,·,·,-1
Cc1ccc(/C=C2\SC(=S)N(c3c(C)n(C)n(-c4ccccc4)c3=O)C2=O)cc1,-3,3,-2,1,·
Nc1ccc(S(=O)(=O)c2ccc(N)nc2)cc1,7.7*,0,·,·,1
CC(C)CCOc1ccc(/C=N/N2C(=O)CSC2=S)cc1,2,0,·,9,·
CCOC(=O)c1[nH]c2ccc(OC)cc2c1NC(=O)/C=C/c1ccc2c(c1)OCO2,-4,-1,16,-22,·
OCCN1CCN(C(=S)NCCc2ccccc2)CC1,-3,1,-16,2,·
O=C(N[C@H](Cc1ccccc1)C(=O)NCc1ccc2c(c1)OCO2)[C@H]1O[C@@H](n2ccc(=O)[nH]c2=O)[C@H](O)[C@@H]1O,·,0,·,·,·
CN1/C(=C\C(=S)Nc2ccccc2)C(C)(C)c2ccccc21,9.0*,0,4,-20,-4
Cc1cc(S(=O)(=O)NC(=O)[C@H]2O[C@@H](n3ccc(=O)[nH]c3=O)[C@H](O)[C@@H]2O)ccc1Br,·,1,·,·,·
Cc1ccc(S(=O)(=O)NC2=NCCCCC2)cc1,13*,0,5,6,-2
Cc1cccc(OCCC(=O)OC(C)C(=O)Nc2ccc(Cl)cn2)c1 (stereo not drawn),15*,0,·,·,-2
FC(F)(F)c1ccc(Cl)c(NC2=NCCCCC2)c1,-3,0,·,-13,·
CC(=O)c1c(C)nc(-c2cccc([N+](=O)[O-])c2)n1O,-6,1,-7,-9,·
CSC1=C(C#N)C(=O)NC(c2ccccc2O)S1 (stereo not drawn),-7,2,0,-19,·
Cc1oc2c(c1C(=O)O)C(=O)c1ccccc1C2=O,8.4*,0,4,-6,0
CCOc1cc(/C=N/Nc2nnc(C)n2N)ccc1OC(C)=O,27*,0,·,-4,1
CCc1nnc(N/N=C/c2cccs2)n1N,8.1*,2,10,-20,-2
CCc1nnc(N/N=C\c2ccc(OC(C)=O)c(OC)c2)n1N,12*,1,·,0,-2
CCc1nc(Nc2ccc(O)cc2)c2oc3ccccc3c2n1,0,1,·,-5,·
O=C(CN1CCOCC1)n1c2c(c3ccccc31)CCCC2,-2,1,-2,3,·
C=C(C(=O)Nc1ccccc1)c1ccc(C)cc1,-10,-1,·,·,·
CCCC/C(O)=C1\C(=O)CC(C)(C)CC1=Nc1ccccc1OC,8.7*,-1,1,-1,0
COc1ccc(/C=N/Nc2nncn2N)cc1Br,25*,0,·,8,2
CCOC(=O)C(C)Oc1ncnc2cccc(F)c12 (stereo not drawn),0,0,-3,-6,·
SMILES,MsrA act,MsrA inhibitor,14-3-3 Bad inh,p-CIP stab down,MsrA act confirm
Nc1[nH]c(N=NC(=O)c2ccc(F)cc2)c2ccccc12,-12,4,-28,-14,·
CC(NC(=O)CSc1ccc(S(=O)(=O)N2CCOCC2)cn1)c1ccc(Cl)cc1Cl (stereo not drawn),-1,0,·,·,·
Nc1cc(C2CCCC2)nn1-c1ccccc1,9.1*,-1,-5,-5,-4
COCc1cc(N2CCN(C(=O)OC(C)(C)C)C[C@@H]2C)ccc1N1CCN(Cc2ccccc2)[C@@H](C)C1,·,1,·,·,·
COC(=O)CCS(=O)(=O)c1cc(Cl)ccc1Cl,8.3*,1,-11,-14,0
COc1ccc(C(=O)/C=C/Nc2ccc(S(=O)(=O)Nc3cc(OC)nc(OC)n3)cc2)c(OC)c1,-7,1,·,-6,·
CCn1nc(C(=O)OCC(=O)Nc2ncc(Cl)c(C)c2Cl)c2ccccc2c1=O,19*,1,0,-11,0
COc1ccccc1NS(=O)(=O)c1cc(-c2cnc(C3CC3)o2)ccc1C,-4,0,·,-7,·
Nc1ncnc2[nH]c(=S)[nH]c12,11*,0,·,·,1
O=C(NCC1COc2ccccc2O1)C1CCC(CNc2c(N3CCCCC3)c(=O)c2=O)CC1 (stereo not drawn),8.9*,0,-1,7,0

# Compound activity deposited in PubChem by several laboratories.
